Key:
[1] = biological target: Mitogen-activated protein kinase kinase kinase kinase 4 (Homo sapiens) (UniProt O95819); conditions: at 1 µM;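 also: reported figure is an averaged inhibition value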
[2] = biological target: Dual specificity mitogen-activated protein kinase kinase 1 (Homo sapiens) (UniProt Q02750); conditions: at 0.1 µM
[3] = biological target: Dual specificity mitogen-activated protein kinase kinase 1 (Homo sapiens) (UniProt Q02750); conditions: at 1 µM
[4] = biological target: Misshapen-like kinase 1 (Homo sapiens) (UniProt Q8N4C8); conditions: at 0.1 µM
[5] = biological target: Misshapen-like kinase 1 (Homo sapiens) (UniProt Q8N4C8); conditions: at 1 µM
[6] = biological target: T1, Serine/threonine-protein kinase 4 (Homo sapiens) (UniProt Q13043); conditions: at 0.1 µM
T1 sequence (whole entry): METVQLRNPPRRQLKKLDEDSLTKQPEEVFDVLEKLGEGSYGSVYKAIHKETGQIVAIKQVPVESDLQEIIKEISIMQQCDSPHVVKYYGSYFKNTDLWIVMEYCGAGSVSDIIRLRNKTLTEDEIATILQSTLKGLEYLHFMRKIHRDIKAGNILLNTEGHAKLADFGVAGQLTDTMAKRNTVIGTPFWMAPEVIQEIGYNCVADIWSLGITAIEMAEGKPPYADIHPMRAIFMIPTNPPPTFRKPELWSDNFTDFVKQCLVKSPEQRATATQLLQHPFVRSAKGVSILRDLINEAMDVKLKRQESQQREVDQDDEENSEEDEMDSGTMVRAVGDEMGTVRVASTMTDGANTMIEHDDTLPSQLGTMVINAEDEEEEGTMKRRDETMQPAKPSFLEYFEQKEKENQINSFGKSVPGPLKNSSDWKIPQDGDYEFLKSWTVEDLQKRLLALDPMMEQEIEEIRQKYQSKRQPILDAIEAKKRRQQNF

[7] = biological target: T1, Serine/threonine-protein kinase 4 (Homo sapiens); conditions: at 1 µM
[8] = biological target: T2, Serine/threonine-protein kinase 3 (Homo sapiens) (UniProt Q13188); conditions: at 0.1 µM
T2 sequence (whole entry): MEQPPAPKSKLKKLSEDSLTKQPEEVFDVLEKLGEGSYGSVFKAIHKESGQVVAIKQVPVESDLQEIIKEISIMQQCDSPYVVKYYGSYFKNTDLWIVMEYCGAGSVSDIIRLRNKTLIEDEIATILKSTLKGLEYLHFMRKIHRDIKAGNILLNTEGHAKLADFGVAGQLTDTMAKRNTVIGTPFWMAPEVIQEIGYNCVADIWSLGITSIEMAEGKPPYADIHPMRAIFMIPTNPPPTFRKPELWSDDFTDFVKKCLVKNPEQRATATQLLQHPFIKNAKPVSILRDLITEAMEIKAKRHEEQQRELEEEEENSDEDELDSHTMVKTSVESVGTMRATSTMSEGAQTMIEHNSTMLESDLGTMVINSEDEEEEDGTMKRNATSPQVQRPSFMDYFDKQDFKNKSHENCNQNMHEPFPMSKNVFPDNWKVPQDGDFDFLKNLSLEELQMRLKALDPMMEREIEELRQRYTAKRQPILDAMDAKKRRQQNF

[9] = biological target: T2, Serine/threonine-protein kinase 3 (Homo sapiens); conditions: at 1 µM
[10] = biological target: Serine/threonine-protein kinase 26 (Homo sapiens) (UniProt Q9P289); conditions: at 0.1 µM
Serine/threonine-protein kinase 26 (Homo sapiens), sequence (Q9P289 2-416 limits assumed): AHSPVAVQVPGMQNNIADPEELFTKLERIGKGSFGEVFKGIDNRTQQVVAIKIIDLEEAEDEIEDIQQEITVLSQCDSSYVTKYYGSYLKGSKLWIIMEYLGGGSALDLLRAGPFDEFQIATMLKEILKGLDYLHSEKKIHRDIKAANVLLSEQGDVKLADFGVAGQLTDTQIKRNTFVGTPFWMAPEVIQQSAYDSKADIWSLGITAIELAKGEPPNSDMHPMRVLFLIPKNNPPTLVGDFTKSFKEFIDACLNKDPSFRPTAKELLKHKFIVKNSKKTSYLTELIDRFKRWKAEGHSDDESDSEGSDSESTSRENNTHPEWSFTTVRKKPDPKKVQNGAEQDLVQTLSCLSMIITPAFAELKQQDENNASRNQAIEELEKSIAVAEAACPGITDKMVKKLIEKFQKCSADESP

Dual specificity mitogen-activated protein kinase kinase 1 (Homo sapiens), sequence (Q02750 whole entry): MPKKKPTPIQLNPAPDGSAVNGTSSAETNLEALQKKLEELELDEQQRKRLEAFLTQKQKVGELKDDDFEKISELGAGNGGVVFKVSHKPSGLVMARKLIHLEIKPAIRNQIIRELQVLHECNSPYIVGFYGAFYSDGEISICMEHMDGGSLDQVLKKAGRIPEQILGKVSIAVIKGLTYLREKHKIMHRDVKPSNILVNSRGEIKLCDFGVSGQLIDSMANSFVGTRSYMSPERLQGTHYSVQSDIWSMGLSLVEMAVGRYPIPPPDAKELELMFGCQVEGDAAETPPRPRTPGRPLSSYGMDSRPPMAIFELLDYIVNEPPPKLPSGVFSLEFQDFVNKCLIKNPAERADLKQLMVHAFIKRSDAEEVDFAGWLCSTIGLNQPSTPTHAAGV
Misshapen-like kinase 1 (Homo sapiens), sequence (Q8N4C8 whole entry, looked up): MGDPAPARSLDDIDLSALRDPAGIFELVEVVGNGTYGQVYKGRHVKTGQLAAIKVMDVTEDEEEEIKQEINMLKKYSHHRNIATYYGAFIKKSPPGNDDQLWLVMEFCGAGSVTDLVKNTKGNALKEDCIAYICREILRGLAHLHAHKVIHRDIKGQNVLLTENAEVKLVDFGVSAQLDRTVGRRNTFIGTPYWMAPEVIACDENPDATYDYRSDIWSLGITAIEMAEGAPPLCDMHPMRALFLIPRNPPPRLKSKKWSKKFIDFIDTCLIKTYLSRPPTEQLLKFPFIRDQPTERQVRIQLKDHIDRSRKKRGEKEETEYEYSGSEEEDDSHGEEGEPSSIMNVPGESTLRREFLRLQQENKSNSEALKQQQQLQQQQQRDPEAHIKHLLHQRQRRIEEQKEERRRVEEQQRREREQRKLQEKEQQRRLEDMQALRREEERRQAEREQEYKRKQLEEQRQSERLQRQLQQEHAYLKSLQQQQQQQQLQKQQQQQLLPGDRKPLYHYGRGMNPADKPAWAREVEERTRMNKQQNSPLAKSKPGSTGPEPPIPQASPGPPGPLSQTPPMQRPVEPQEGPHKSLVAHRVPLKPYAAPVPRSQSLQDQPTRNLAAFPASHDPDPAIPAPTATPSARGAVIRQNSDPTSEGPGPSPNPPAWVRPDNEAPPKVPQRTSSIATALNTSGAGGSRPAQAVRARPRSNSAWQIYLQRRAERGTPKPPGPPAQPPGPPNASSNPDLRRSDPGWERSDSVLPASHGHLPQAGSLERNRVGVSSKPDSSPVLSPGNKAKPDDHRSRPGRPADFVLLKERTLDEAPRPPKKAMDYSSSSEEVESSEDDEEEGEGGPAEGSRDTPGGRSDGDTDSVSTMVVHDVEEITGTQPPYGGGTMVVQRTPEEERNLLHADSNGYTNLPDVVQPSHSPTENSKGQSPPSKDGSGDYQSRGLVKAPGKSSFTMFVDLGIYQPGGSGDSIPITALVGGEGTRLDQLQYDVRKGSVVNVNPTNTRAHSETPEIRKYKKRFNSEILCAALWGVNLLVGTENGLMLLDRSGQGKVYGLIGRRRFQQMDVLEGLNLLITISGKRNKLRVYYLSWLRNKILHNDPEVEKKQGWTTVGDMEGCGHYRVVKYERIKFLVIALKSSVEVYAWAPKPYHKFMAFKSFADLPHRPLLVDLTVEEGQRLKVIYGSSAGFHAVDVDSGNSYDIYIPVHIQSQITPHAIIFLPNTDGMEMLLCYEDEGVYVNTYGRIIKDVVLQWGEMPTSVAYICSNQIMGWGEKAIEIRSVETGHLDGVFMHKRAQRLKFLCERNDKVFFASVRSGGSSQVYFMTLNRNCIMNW
Mitogen-activated protein kinase kinase kinase kinase 4 (Homo sapiens), sequence (O95819 2-1239 limits assumed): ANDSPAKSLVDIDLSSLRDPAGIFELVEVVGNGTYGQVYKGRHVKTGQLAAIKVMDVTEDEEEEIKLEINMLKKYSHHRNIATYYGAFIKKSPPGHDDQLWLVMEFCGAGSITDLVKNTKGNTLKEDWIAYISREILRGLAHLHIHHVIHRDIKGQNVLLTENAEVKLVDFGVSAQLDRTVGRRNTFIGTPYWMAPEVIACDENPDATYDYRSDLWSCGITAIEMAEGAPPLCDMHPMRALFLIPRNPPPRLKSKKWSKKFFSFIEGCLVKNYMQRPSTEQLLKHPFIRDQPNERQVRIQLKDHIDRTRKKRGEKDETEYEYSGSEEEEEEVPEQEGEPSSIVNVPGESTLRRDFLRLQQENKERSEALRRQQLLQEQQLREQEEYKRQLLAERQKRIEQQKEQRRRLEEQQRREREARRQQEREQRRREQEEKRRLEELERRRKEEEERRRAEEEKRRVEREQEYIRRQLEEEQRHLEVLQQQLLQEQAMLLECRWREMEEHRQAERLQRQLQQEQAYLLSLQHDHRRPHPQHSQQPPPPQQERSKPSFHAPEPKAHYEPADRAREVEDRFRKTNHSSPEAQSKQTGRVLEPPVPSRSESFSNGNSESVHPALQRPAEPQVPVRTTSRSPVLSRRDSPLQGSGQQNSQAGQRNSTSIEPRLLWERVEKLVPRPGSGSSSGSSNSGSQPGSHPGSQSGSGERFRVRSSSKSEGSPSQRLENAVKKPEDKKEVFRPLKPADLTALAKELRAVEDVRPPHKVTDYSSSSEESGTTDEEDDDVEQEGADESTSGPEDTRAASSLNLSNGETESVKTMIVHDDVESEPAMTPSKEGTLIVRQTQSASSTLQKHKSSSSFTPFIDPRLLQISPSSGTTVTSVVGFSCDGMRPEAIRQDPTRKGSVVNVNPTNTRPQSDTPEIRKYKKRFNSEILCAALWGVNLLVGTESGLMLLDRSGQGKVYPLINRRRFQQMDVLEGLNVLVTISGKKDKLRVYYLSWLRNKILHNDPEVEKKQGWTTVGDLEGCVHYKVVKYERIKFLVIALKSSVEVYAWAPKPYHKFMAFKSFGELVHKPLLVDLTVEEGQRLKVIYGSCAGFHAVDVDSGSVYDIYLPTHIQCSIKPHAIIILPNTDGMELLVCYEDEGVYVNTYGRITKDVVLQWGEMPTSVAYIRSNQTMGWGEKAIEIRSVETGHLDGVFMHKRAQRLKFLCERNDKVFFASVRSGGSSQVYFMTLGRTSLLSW

SMILES	inhibition [1]	inhibition [2]	inhibition [3]	inhibition [4]	inhibition [5]	inhibition [6]	inhibition [7]	inhibition [8]	inhibition [9]	inhibition [10]
COc1cccc(-n2ncc3c(N/N=C/c4cccc(F)c4)ncnc32)c1	35%	3.46%	3.27%	7.28%	25.8%	3.89%	8.39%	2.89%	6.96%	-0.8%
COc1cc2c(cc1Nc1nc(N3CCc4ccccc43)c3cc[nH]c3n1)N(C(=O)CN(C)C)CC2	2.27%	1.49%	2.14%	3.79%	-0.01%	5.66%	6.86%	6.28%	5.22%	-0.61%
CS(=O)(=O)CCNCc1ccc(-c2ccc3ncnc(Nc4ccc(OCc5cccc(F)c5)c(C(F)(F)F)c4)c3c2)o1	8.1%	5.38%	4.64%	4.62%	7.1%	3.92%	5.23%	3.56%	4.74%	-1.09%
N#Cc1c(NC(=O)c2cccc3ccccc23)sc2c1CCCC2	13.8%	3.76%	3.46%	5.15%	11.1%	3.4%	4.3%	2.39%	3.8%	-1.1%
O=C1NC(=O)C(N2CCc3ccccc32)=C1c1ccc(Cl)cc1	9.97%	5.02%	5.22%	5.14%	10.3%	6.36%	7.67%	6.26%	7.91%	-1.31%
CN(C)c1cc2c(Nc3ccc4nc(Cc5ccccc5)[nH]c4c3)ncnc2cn1	9.42%	6.17%	5.42%	8.81%	9.2%	4.35%	3.57%	4.95%	2.18%	-1.17%
CCN1CCC(CC(=O)Nc2n[nH]c3nc(-c4cccs4)c(Br)cc23)CC1	9.82%	-3.83%	-4.66%	-1.72%	5.84%	-4.72%	-4.38%	-4.72%	-2.74%	2.05%
Nc1nc(-c2ccccn2)c(-c2ccc3ncccc3n2)s1	9.69%	2.95%	2.78%	5.37%	7.86%	5.62%	6.85%	5.79%	6.4%	-2.14%
CCn1c(-c2nonc2N)nc2cncc(C(=O)N3CC[C@H](N)C3)c21	5.7%	6.85%	6.13%	7.01%	6.82%	3.69%	4.11%	4.28%	4.87%	-0.5%
COc1ccccc1Nc1ncc(-c2ccccc2)o1	26.2%	4.67%	3.89%	6.62%	17.3%	3.93%	5.16%	6.13%	7.36%	-1.34%
COc1cc2ncn(-c3cc(OCc4ccccc4Cl)c(C(N)=O)s3)c2cc1OC	56.6%	2.14%	2.16%	10.9%	51%	7.11%	46.2%	6.18%	42.4%	0.45%
O=C1Nc2ccc(C(=O)c3ccco3)cc2C1=Cc1cc(Cl)c(O)c(Cl)c1	75.8%	2.93%	9.42%	18.1%	61.8%	21.7%	66.8%	20.4%	65.3%	3.9%
COc1cc(C=NNc2ncnc3c2cnn3-c2ccccc2)ccc1O	70.6%	1.68%	1.06%	24%	64.7%	2.58%	11.5%	3.41%	6.24%	1.85%
COc1cc2ncn(-c3cc(O[C@H](C)c4ccccc4Cl)c(C(N)=O)s3)c2cc1OC	18.6%	4.68%	4.4%	5.71%	16.9%	40.3%	77%	34.7%	73.8%	-3.36%
CC1=C(C(=O)Nc2ccc3[nH]ncc3c2)C(c2ccc3ccccc3c2)CC(=O)N1 (stereo not given)	3.73%	8.09%	44.4%	4.56%	3.98%	3.56%	12.2%	3.29%	9.79%	-0.11%
CCc1cccc(NC(=O)Nc2ccc(Oc3ccc4nc(NC(=O)OC)[nH]c4c3)cc2)c1	3.37%	1.28%	1.44%	3.46%	3.01%	3.69%	8.88%	5.1%	4.89%	2.48%
Cc1cccc(-c2n[nH]cc2-c2ccc3ncccc3n2)n1	30.9%	1.75%	1.88%	4.05%	19.5%	-0.22%	0.4%	-0.46%	0.93%	-1.15%

SMILES	inhibition [1]	inhibition [2]	inhibition [3]	inhibition [4]	inhibition [5]	inhibition [6]	inhibition [7]	inhibition [8]	inhibition [9]	inhibition [10]
Cc1cc(O)cc(C)c1/C=C/c1cncc(-c2nn[nH]n2)c1	25.3%	6.51%	5.24%	9.23%	21.7%	3.48%	9.22%	4.45%	10.7%	-1.84%
COc1ccc(-c2nn3ncccc3c2-c2ccnc(Nc3ccc(Cl)c(C(F)(F)F)c3)n2)cc1	14.7%	2.33%	1.56%	3.94%	10.2%	1.84%	5.36%	2.73%	6.97%	0.59%
COc1cc2ncn(-c3cc(OCc4ccccc4C(F)(F)F)c(C(N)=O)s3)c2cc1OC	30.1%	2.39%	2.9%	7.46%	25.5%	14.3%	55.5%	15.2%	52.8%	-4.21%
O=C1NC(=O)C(c2ccccc2Cl)=C1Nc1cccc(O)c1	6.87%	1.44%	1.89%	3.8%	5.96%	7.3%	27.2%	7.12%	22.5%	-0.62%
CC(=O)Nc1cccc(C#Cc2cncnc2Nc2ccc(OCc3cccc(F)c3)c(Cl)c2)n1	8.1%	-0.39%	-1.7%	0.33%	10.7%	4%	7.41%	3.99%	8.13%	2.55%
CCn1c(-c2nonc2N)nc2cnc(Oc3cccc(NC(=O)c4ccc(OCCN5CCOCC5)cc4)c3)cc21	13.2%	3.5%	3.8%	6.17%	12.5%	2.14%	3.43%	2.3%	3.84%	-1.24%
COc1ccc2cc(-c3c(-c4ccncc4)nc(-c4ccc([S+](C)[O-])cc4)n3C)ccc2c1 (stereo not given)	8.42%	4.05%	3.39%	3.38%	9.34%	4.01%	4.79%	6.01%	8.09%	-0.63%
CCCN1CCC(Oc2cc(Nc3nc(Nc4cccc(F)c4C(N)=O)c4cc[nH]c4n3)c(OC)cc2Cl)CC1	3.64%	0.84%	20.6%	1%	1.71%	-0.56%	1.54%	-0.96%	0.14%	1.68%
CCn1c(-c2nonc2N)nc2cncc(C(=O)N3CCNCC3)c21	4.49%	5.61%	4.93%	5.47%	6.02%	3.69%	5.39%	8.73%	8.25%	-0.22%
NC(=O)c1cccc(Nc2nccc(Nc3cccc4[nH]ncc34)n2)c1	39.2%	-4%	0.69%	0.64%	29%	-3.17%	13.3%	-4.57%	6.87%	-0.32%
CS(=O)(=O)Nc1ccc(N/C=C2\C(=O)Nc3ccccc32)cc1	73%	-3.18%	-0.2%	11.8%	63.8%	6.72%	51.9%	-0.42%	24.6%	0.42%
CCn1c(-c2nonc2N)nc2c(C#CC(C)(C)O)nc(CN3CCCC3)cc21	1.37%	0.73%	-0.46%	2.4%	0.35%	-1.15%	0.25%	-2.44%	-2.27%	-0.36%
Cc1ccc(NC(=O)c2ccnc(N3CCCC3)c2)cc1-c1ccc(C(=O)NCC2CC2)cc1	10.9%	5.95%	5.8%	11.6%	10.5%	8.79%	9.83%	9.39%	9.53%	4.41%
Fc1cccc(COc2ccc(Nc3ncnc4cc(-c5ccc[nH]5)sc34)cc2Cl)c1	13.9%	3.99%	3.24%	6.08%	12.7%	0.61%	2.35%	1.18%	3.32%	-0.07%
CCn1c(-c2nonc2N)nc2c(N3CCCC3)nccc21	2.78%	-2.28%	-2.11%	0.71%	2.4%	-1.49%	-1.2%	-2.05%	0.3%	0.47%
COc1ccc(COc2ccc(Cc3cnc(N)nc3N)cc2OC)cc1	6.03%	1.66%	0.97%	0.71%	4.81%	4.51%	4.23%	3.88%	3.04%	3.22%
COc1cc(C)c(NC(=O)CN(C)C)cc1Nc1nc(Nc2cccc(F)c2C(N)=O)c2cc[nH]c2n1	17.8%	3.12%	6.41%	3.15%	13.8%	4.73%	17.7%	5.85%	7.94%	0.41%

— ChEMBL document CHEMBL1961873, “Compounds: GSK PKIS; Assays: Nanosyn kinase panel” (2012)
